Bioassay records as filed in PubChem BioAssay.
Tat transport: inhibitors of E. coli Tat protein transport | AID 488895 | E. coli MC4100 TorA-mCherry Tat export, fluorescence | inhibition, % at 10 µM | 340,000 tested, 0.036% active;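 active means mean replicate inhibition at least 50% and at least half of replicates individually reaching 50%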;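 further: exported cargo escapes ClpAP degradation while cytoplasmic cargo is degraded and loses fluorescence; 0% = median of neutral control wells and 100% = median of NaSCN control wells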
E coli growth-1: counter-screen for AddAB inhibitors: E. coli growth inhibition; E. coli V3065 growth, OD600 absorbance, 18 h; inhibition, % at 11.9 µM; 330,000 tested, 0.27% active;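 active means inhibition above the campaign's mean inhibition across all tested compounds plus 3 SD, cut at about 9.9% in these data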;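 further: uninfected addAB+ strain grown without phage in ampicillin broth; 0% = DMSO wells and 100% = ciprofloxacin 0.95 µg/ml wells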
E coli growth-2: inhibitors of Escherichia coli growth | 330,000 tested, 0.21% active | OD600 absorbance (concentration not given with the values) | AID 1053175 | OD600, 23 h; hits give low values;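 active means OD600 absorbance below the run mean of sample wells minus 3.6 SD, in any replicate, cut at about 0.56 in these data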
AddAB inh: less growth of phage-infected E. coli with AddAB. E. coli expressing H. pylori AddAB, absorbance growth. inhibition, % at 11.9 µM. 330,000 tested, 0.29% active; in the data active means inhibition above about 12%;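 further: 0% = vehicle wells of infected cells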
phage Ecoli inh: E. coli growth loss with phage present; inhibition, % at 11.9 µM; AID 651602; 360,000 tested, 0.26% active; growth absorbance; in the data active means inhibition above about 11%
AddAB conf: growth loss of T4-infected E. coli expressing H. pylori AddAB, confirmed; shares compounds with AddAB inh; E. coli V3065 expressing H. pylori AddAB, T4 phage, OD; T4 phage with gene 2 nonsense mutations; AID 488942; inhibition, % at 11.9 µM; 880 tested, 64% active;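 active means mean inhibition above a set limit taken from the earlier primary screen, cut at about 13% in these data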;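 further: higher means less bacterial growth since AddAB block lets phage replicate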
RecBCD counter: counter-screen: growth loss of RecBCD+ E. coli with mutant T4 phage. AID 488955. inhibition, % at 11.9 µM. E. coli V66 + mutant T4 phage, OD growth. shares compounds with AddAB inh. 880 tested, 73% active;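 active means mean inhibition above the mean of solvent-only control wells plus 3 SD, cut at about 4% in these data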;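 further: optical density read after an 18 h incubation at 37 °C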
Bact viability: counter-screen for AddAB inhibitors: inhibitors of bacterial viability | AID 488956 | inhibition, % at 11.9 µM | shares compounds with AddAB inh | absorbance (AddAB counterscreen) | 880 tested, 35% active; in the data active means inhibition above about 25%
An asterisk follows results filed as active. Hits are enriched below; roughly 0.51% of the tested compounds scored in any of these assays.

`COC(=O)c1ccc(NC(=O)Nc2ccc(F)cc2)cc1` gave Tat transport -4.8, E coli growth-1 3.5, E coli growth-2 0.512*, AddAB inh 4.1 and phage Ecoli inh 4.1.
`COc1ccc(NC(=O)COc2ccc(C)nc2[N+](=O)[O-])cc1S(N)(=O)=O` gave Tat transport -4.8, E coli growth-1 12.4*, E coli growth-2 0.621, AddAB inh 14.7*, phage Ecoli inh 7.4, AddAB conf 46.0*, RecBCD counter 7.8* and Bact viability 28.8*.
`CCCC(=O)NC(c1cccs1)c1cc([N+](=O)[O-])c2cccnc2c1O` (centres undefined) gave Tat transport -6.7, E coli growth-1 -1.2, E coli growth-2 0.659, AddAB inh 4.8 and phage Ecoli inh 3.0.
`CCN(CC)CCNC(=O)c1cn(CC)c2cc(N3CCN(C(=O)c4ccco4)CC3)c(F)cc2c1=O` gave Tat transport 12.7, E coli growth-1 65.1*, E coli growth-2 0.074*, AddAB inh 67.6*, phage Ecoli inh 7.6, AddAB conf 97.8*, RecBCD counter 6.6* and Bact viability 89.4*.
For COc1ccc(C=NNc2ccccc2C(=O)O)cc1Cn1cc([N+](=O)[O-])cn1 the results were E coli growth-2 0.72.
For CC(C)(C)C(Cn1cncn1)=NOC(=O)Nc1ccc(Cl)cc1 the results were E coli growth-2 0.672.
For O=C(CSc1ncnc2nc[nH]c12)c1ccc(Cl)cc1 the results were Tat transport 0.0, E coli growth-1 5.2, E coli growth-2 0.683, AddAB inh 19.6*, phage Ecoli inh 5.1, AddAB conf 16.6*, RecBCD counter 3.7 and Bact viability -2.5.
COc1ccc(/C=N\NC(=S)SCN2C(=O)C3CCC(C)(C2=O)C3(C)C)cc1 (centres undefined) was read as Tat transport -5.5, E coli growth-1 11.1*, AddAB inh 8.0 and phage Ecoli inh 4.2.
For CC(C)(C)OC(=O)CNC(=O)c1[nH]cnc1C(=O)NC(Cc1ccccc1)C(=O)OCc1ccccc1 (centres undefined) the results were E coli growth-2 0.73.
Screening CC(=O)NC(c1cc(Cl)c2cccnc2c1O)C(C)C (centres undefined) returned Tat transport 0.0, E coli growth-1 -0.5, E coli growth-2 0.668, AddAB inh 3.5 and phage Ecoli inh 8.4.
For COCC=CC1=CC2=CC(=O)C(C)(OC(=O)c3cnc4ccccc4n3)C(=O)C2=CN1c1ccc(OC)cc1 (centres undefined) the results were E coli growth-2 0.709.
Screening NC(=O)NOCc1ccccc1 returned Tat transport 9.9, E coli growth-1 4.7, E coli growth-2 0.702, AddAB inh 97.7*, phage Ecoli inh 4.4, AddAB conf -1.6, RecBCD counter 0.6 and Bact viability -4.0.
Screening Cc1ccc(NS(=O)(=O)c2ccc(OCC(=O)NCc3ccco3)cc2)cc1 returned Tat transport -1.5, E coli growth-1 13.4*, E coli growth-2 0.752, AddAB inh 9.7 and phage Ecoli inh 3.2.
`CSC(=S)N/N=C/c1ccc(Br)cc1` gave Tat transport -5.0, E coli growth-1 5.4, AddAB inh 5.2 and phage Ecoli inh 8.1.
COc1cccc(C=NNC(=O)C(=O)NCc2cccnc2)c1 was read as E coli growth-2 0.663.
Screening Cc1ccc(-c2[nH]c3cc(C(N)=O)ccc3c(=O)c2O)cc1 returned Tat transport -8.7, E coli growth-1 -4.1, AddAB inh 1.6 and phage Ecoli inh 3.2.
For O=C(/C=C/c1ccc(F)cc1)NC(=S)NNC(=O)c1cnccn1 the results were Tat transport -6.0, E coli growth-1 0.3, E coli growth-2 0.663, AddAB inh 3.5 and phage Ecoli inh 3.8.
For O=C(Nc1cc(C(F)(F)F)ccc1-n1cncn1)c1ccc([N+](=O)[O-])o1 the results were Tat transport 0.8, E coli growth-1 14.4*, E coli growth-2 0.66, AddAB inh 17.6*, phage Ecoli inh 10.1, AddAB conf 73.0*, RecBCD counter 5.7* and Bact viability 19.3.
For O=C(Nc1ccncc1)Nc1ccc(F)c(Cl)c1 the results were Tat transport -2.6, E coli growth-1 0.9, E coli growth-2 0.514*, AddAB inh 3.8 and phage Ecoli inh 6.3.
`CC1CCN(C(=O)CCC(=O)N2CC(C)Oc3ccccc32)CC1` (centres undefined) gave Tat transport -9.8, E coli growth-1 31.9*, E coli growth-2 0.728, AddAB inh 98.9*, phage Ecoli inh 2.5, AddAB conf -2.7, RecBCD counter 0.7 and Bact viability -2.1.
`O=c1c(O)c(-c2ccccc2)oc2ccccc12` gave Tat transport 0.1 and phage Ecoli inh 10.2.
`CC(=NO)C(C)(C)Nc1ccc(F)cc1` gave E coli growth-2 0.636.
COC(=O)C1CC2CCC(O)CC2N1Cc1ccccc1OC(=O)c1cccs1 (centres undefined) was read as E coli growth-2 0.713.
Screening O=C(Nc1ccccc1N1CCCC1)c1ccc([N+](=O)[O-])o1 returned Tat transport -9.1, E coli growth-1 7.5, E coli growth-2 0.667, AddAB inh 14.0*, phage Ecoli inh 1.7, AddAB conf 23.3*, RecBCD counter 2.5 and Bact viability 6.5.
For COc1ccc(C=NNC(=O)c2ccn[nH]2)cc1Cn1nc(C)c([N+](=O)[O-])c1C the results were E coli growth-2 0.622.
CCCCCCn1cc(C(=O)O)c(=O)c2cc(F)c(N3CCN(C)CC3)cc21 was read as Tat transport 8.0, E coli growth-1 -0.4, E coli growth-2 0.634 and AddAB inh 1.3.
`COc1cc(/C=C/C(=O)/C=C(O)/C=C/c2ccc(O)c(OC)c2)ccc1O` gave Tat transport -4.9, E coli growth-1 10.3*, AddAB inh 10.5 and phage Ecoli inh 9.0.
For CC(C)C(=O)Nc1ccc(C(=O)NN=CC2CC3C=CC2C3)cc1 (centres undefined) the results were E coli growth-2 0.691.
For CC12CCC(C(=O)N(CSC(=S)NN=Cc3ccccc3O)C1=O)C2(C)C (centres undefined) the results were E coli growth-2 0.705.
